Assay results as given in PMC7862700, “An all-to-all approach to the identification of sequence-specific readers for epigenetic DNA modifications on cytosine”.

Columns and labels:
Assay in all cases: DAPPL (digital affinity profiling via proximity ligation, sequencing); 10 mM Tris-HCl pH 7.5, 50 mM NaCl, 1 mM DTT, 4% glycerol, room temperature, 30 min; GST-TFs on glutathione beads, 16-mer random dsDNA library, 0.1% formaldehyde crosslink after washing; high values mean tight binding
FLI1 = target: T1, FLI1 (Homo sapiens, UniProt Q01543 1-452); conditions: protein: recombinant; tags: N-terminal GST; dsDNA, one strand shown
T1 sequence: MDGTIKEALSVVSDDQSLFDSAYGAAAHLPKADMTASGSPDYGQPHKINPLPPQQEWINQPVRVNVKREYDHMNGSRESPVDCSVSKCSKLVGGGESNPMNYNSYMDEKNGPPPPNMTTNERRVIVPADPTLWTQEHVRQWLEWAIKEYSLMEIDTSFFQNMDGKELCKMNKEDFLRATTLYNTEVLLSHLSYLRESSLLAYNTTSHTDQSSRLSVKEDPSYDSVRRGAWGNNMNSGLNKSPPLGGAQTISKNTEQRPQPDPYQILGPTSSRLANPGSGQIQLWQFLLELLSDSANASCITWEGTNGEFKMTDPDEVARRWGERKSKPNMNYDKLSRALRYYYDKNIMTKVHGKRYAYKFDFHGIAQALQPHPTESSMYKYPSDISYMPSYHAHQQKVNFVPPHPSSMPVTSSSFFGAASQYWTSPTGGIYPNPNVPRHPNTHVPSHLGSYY
Outline: (§1)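 After expression in yeast as GST fusions, human transcription factors were bound to glutathione beads, DNA-barcoded and mixed with a tag-only sample. The pools were incubated with 200 nmole of a 16-mer random double-stranded DNA library in Tris/NaCl/DTT/glycerol buffer (30 min, room temperature), washed and crosslinked with 0.1% formaldehyde. Proximity ligation with BsaI/T4 ligase ran for 1 h at 37 °C, before PCR amplification and sequencing on an Illumina NextSeq500. Binding signal is a hexamer's read frequency for a factor divided by its frequency for the tag-only sample.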

ELK1 = target: T2, ELK1 (Homo sapiens, UniProt P19419 1-428); conditions: protein: recombinant; tags: N-terminal GST; dsDNA, one strand shown
T2 sequence: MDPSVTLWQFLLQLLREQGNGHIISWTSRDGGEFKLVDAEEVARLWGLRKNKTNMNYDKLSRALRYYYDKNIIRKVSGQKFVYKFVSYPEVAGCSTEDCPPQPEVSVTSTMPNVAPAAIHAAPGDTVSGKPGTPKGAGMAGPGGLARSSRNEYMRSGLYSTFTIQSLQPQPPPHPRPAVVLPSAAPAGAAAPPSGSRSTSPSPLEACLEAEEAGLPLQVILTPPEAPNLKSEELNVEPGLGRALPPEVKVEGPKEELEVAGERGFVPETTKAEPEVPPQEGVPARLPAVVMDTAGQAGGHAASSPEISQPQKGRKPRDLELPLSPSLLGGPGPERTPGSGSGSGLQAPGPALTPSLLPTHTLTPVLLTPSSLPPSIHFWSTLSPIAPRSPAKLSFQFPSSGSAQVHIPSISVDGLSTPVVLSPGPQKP
Outline: as §1

GABPA = target: T3, GABPA (Homo sapiens, UniProt Q06546 1-454); conditions: protein: recombinant; tags: N-terminal GST; dsDNA, one strand shown
T3 sequence: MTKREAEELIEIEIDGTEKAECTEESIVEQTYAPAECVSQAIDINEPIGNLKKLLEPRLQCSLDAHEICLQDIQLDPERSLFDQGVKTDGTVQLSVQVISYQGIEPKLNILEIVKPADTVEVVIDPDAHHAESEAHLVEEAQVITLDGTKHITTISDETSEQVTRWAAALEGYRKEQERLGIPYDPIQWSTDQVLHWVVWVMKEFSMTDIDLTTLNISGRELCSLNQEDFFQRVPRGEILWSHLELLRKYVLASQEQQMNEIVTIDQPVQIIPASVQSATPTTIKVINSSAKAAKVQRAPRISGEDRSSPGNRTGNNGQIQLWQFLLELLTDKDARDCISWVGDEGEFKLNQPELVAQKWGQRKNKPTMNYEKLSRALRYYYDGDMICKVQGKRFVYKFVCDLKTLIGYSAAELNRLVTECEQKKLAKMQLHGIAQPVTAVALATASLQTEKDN
Outline: as §1

ERG = target: T4, ERG (Homo sapiens, UniProt P11308 1-479); conditions: protein: recombinant; tags: N-terminal GST; dsDNA, one strand shown
T4 sequence: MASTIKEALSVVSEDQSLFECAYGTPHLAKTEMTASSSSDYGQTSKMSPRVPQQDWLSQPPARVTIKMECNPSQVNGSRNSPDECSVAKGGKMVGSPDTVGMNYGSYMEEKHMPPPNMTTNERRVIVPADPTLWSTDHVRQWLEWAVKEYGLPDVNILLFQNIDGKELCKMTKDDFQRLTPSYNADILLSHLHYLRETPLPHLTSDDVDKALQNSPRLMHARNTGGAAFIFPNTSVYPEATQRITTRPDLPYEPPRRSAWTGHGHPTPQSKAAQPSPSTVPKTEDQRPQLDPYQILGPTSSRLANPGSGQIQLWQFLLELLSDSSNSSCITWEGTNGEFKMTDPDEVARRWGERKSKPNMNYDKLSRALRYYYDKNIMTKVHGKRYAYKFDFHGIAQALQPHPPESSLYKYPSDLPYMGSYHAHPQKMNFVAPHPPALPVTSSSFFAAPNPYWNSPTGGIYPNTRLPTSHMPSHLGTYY
Outline: as §1

ELF1 = ELF1 (Homo sapiens, UniProt P32519 1-619); conditions: protein: recombinant; tags: N-terminal GST; dsDNA, one strand shown
ELF1, sequence (P32519 whole entry): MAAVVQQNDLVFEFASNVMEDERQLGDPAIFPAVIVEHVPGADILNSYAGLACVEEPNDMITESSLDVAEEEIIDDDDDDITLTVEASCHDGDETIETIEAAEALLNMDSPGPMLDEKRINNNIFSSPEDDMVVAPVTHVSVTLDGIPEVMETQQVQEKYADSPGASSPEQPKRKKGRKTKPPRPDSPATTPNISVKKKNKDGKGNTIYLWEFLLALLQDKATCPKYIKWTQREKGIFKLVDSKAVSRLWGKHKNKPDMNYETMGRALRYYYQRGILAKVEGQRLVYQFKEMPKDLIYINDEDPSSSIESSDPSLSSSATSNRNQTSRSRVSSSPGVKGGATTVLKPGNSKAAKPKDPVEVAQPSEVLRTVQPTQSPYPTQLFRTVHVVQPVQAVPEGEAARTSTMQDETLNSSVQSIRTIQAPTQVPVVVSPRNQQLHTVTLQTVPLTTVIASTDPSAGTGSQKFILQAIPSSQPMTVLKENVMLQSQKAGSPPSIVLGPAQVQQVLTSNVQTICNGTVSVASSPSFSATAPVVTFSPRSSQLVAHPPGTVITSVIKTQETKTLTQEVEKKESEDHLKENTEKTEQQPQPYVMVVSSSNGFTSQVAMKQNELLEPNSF
Outline: as §1

EHF = target: T5, EHF (Homo sapiens, UniProt Q9NZC4 1-300); conditions: protein: recombinant; tags: N-terminal GST; dsDNA, one strand shown
T5 sequence: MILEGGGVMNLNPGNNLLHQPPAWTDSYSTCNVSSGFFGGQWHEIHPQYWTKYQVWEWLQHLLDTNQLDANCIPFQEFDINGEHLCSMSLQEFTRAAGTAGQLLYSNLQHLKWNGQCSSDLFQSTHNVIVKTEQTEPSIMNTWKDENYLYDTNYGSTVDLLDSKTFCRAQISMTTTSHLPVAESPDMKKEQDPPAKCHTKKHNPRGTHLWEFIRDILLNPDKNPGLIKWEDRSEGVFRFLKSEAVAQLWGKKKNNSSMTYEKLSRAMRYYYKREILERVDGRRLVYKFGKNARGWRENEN
Outline: as §1

SPI1 = SPI1 (Homo sapiens, UniProt P17947 1-270); conditions: protein: recombinant; tags: N-terminal GST; dsDNA, one strand shown
Outline: as §1

SPIB = SPIB (Homo sapiens, UniProt Q01892 1-262); conditions: protein: recombinant; tags: N-terminal GST; dsDNA, one strand shown
SPIB, sequence (Q01892 whole entry): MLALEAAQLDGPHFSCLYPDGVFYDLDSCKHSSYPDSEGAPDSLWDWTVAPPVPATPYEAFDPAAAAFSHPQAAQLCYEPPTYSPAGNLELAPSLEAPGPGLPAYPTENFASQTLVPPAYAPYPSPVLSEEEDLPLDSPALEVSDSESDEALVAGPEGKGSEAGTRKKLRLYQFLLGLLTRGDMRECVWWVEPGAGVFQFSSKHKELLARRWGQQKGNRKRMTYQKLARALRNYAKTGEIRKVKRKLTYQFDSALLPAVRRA
Outline: as §1

ELK3 = target: T6, ELK3 (Homo sapiens, UniProt P41970 1-407); conditions: protein: recombinant; tags: N-terminal GST; dsDNA, one strand shown
T6 sequence: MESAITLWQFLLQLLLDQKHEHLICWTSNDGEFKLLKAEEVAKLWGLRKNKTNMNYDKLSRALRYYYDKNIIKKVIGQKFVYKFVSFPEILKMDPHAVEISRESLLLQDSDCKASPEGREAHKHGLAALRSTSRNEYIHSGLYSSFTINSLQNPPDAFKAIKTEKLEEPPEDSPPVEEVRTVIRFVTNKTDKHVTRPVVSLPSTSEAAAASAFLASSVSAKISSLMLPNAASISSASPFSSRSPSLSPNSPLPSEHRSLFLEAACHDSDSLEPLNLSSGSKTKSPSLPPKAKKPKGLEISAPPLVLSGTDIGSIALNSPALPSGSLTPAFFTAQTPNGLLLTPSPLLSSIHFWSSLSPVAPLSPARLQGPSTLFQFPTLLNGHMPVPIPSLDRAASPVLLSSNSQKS
Outline: as §1

FEV = target: T7, FEV (Homo sapiens, UniProt Q99581 1-238); conditions: protein: recombinant; tags: N-terminal GST; dsDNA, one strand shown
T7 sequence: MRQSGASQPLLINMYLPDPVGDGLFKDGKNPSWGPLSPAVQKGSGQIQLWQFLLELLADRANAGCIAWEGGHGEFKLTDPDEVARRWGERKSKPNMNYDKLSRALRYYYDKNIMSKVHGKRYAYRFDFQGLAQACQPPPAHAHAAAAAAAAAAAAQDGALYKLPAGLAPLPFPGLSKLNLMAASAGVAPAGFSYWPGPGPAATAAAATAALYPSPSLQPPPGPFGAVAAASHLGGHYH
Outline: as §1

ETV5 = ETV5 (Homo sapiens, UniProt P41161 1-510); conditions: protein: recombinant; tags: N-terminal GST; dsDNA, one strand shown
ETV5, sequence (P41161 whole entry): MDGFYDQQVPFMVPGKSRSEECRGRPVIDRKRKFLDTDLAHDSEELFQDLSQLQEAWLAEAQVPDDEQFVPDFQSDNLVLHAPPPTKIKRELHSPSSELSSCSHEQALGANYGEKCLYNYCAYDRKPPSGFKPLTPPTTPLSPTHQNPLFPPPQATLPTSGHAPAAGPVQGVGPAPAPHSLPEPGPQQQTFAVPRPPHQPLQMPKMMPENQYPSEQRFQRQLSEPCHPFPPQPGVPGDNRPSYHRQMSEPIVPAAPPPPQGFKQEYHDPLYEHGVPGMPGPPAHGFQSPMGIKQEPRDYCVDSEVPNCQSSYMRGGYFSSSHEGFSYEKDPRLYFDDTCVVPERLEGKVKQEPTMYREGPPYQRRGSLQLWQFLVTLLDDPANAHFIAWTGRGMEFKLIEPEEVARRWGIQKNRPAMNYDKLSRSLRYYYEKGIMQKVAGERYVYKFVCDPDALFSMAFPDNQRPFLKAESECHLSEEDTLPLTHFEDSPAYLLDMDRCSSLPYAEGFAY
Outline: as §1

HSF1 = HSF1 (Homo sapiens, UniProt Q00613 1-529); conditions: protein: recombinant; tags: N-terminal GST; chain copies: 3; dsDNA, one strand shown
HSF1, sequence (Q00613 whole entry): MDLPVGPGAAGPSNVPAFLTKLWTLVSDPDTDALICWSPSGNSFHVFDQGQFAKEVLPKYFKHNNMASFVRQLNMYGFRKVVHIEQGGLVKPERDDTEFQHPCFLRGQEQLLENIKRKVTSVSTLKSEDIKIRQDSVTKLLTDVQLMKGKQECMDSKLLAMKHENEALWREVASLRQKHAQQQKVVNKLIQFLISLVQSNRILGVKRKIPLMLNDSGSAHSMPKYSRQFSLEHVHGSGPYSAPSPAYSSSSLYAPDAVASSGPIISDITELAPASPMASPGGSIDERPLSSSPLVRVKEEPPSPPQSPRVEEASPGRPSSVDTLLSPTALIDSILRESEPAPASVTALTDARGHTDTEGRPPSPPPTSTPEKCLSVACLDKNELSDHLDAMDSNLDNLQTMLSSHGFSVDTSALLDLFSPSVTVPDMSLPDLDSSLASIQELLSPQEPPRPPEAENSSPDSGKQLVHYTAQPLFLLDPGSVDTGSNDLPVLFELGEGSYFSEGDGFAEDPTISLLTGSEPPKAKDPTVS
Outline: as §1

SPIC = target: T8, SPIC (Homo sapiens, UniProt Q8N5J4 1-248); conditions: protein: recombinant; tags: N-terminal GST; dsDNA, one strand shown
T8 sequence: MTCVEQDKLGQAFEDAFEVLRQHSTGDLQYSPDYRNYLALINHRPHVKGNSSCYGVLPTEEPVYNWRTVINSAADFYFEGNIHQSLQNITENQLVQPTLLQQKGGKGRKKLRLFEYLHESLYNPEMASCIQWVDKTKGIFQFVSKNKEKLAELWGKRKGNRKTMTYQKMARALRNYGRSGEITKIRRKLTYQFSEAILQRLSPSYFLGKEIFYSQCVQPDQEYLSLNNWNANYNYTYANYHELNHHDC
Outline: as §1

ELF4 = ELF4 (Homo sapiens, UniProt Q99607 1-663); conditions: protein: recombinant; tags: N-terminal GST; dsDNA, one strand shown
ELF4, sequence (Q99607 whole entry): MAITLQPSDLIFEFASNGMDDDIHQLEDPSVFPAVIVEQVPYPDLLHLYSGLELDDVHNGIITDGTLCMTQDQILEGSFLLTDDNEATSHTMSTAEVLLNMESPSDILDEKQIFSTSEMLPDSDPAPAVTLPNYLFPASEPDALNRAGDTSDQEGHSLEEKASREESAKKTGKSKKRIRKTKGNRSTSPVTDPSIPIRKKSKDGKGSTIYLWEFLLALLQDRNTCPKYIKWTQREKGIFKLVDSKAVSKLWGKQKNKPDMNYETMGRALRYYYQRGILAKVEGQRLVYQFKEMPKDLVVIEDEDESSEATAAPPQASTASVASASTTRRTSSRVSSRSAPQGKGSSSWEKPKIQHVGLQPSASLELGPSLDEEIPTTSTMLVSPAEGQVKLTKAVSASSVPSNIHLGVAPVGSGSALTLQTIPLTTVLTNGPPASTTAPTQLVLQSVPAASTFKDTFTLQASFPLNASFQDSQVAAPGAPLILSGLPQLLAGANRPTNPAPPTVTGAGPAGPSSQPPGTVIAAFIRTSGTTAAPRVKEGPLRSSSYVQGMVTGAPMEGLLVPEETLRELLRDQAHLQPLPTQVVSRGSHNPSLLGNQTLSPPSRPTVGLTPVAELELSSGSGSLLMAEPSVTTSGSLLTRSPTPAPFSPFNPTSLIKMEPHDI
Outline: as §1

ELK4 = target: T9, ELK4 (Homo sapiens, UniProt P28324-2 1-405); conditions: protein: recombinant; tags: N-terminal GST; dsDNA, one strand shown
T9 sequence: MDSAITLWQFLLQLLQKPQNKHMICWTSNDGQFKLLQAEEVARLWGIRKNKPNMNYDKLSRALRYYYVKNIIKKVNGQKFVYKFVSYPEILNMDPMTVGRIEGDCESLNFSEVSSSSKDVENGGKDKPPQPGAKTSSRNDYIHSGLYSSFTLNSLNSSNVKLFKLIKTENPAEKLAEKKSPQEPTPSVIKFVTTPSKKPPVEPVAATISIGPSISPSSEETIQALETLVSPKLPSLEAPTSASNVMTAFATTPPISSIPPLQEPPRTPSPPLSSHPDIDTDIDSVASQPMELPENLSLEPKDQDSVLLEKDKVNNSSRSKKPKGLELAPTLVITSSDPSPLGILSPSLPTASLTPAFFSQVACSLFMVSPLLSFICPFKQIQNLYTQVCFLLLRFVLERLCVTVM
Outline: as §1

ETV2 = target: T10, ETV2 (Homo sapiens, UniProt O00321 1-342); conditions: protein: recombinant; tags: N-terminal GST; dsDNA, one strand shown
T10 sequence: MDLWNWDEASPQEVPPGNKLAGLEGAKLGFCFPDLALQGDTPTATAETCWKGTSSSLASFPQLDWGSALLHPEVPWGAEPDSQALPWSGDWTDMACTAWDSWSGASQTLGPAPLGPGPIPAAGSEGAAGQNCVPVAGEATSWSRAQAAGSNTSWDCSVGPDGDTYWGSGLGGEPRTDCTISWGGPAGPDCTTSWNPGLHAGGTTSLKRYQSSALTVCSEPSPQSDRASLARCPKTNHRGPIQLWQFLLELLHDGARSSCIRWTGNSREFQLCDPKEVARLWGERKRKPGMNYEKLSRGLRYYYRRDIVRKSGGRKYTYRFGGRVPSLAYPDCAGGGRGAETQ
Outline: as §1

ELF3 = target: T11, ELF3 (Homo sapiens, UniProt P78545 1-371); conditions: protein: recombinant; tags: N-terminal GST; dsDNA, one strand shown
T11 sequence: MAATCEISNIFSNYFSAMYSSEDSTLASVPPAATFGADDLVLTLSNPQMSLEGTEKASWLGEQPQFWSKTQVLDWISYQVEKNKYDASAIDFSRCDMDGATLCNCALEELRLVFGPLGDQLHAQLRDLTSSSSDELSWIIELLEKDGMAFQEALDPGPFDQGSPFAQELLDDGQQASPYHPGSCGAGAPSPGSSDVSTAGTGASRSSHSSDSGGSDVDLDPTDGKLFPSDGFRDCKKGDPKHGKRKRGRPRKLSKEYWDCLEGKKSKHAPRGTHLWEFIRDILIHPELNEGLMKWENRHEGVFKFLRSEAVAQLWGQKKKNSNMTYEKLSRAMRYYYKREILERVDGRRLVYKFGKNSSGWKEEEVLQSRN
Outline: as §1

CRX = CRX (Homo sapiens, UniProt O43186 1-299); conditions: protein: recombinant; tags: N-terminal GST; dsDNA, one strand shown
CRX, sequence (O43186 whole entry): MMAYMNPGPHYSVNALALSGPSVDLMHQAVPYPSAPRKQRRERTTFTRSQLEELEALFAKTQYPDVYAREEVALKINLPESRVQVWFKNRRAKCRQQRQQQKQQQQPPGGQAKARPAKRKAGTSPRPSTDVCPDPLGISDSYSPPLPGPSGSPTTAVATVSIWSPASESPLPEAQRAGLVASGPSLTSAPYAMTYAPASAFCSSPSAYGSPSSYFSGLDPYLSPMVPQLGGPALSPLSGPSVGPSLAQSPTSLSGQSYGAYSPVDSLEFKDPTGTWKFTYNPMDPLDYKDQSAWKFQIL
Outline: as §1

ETV1 = ETV1 (Homo sapiens, UniProt P50549 1-477); conditions: protein: recombinant; tags: N-terminal GST; dsDNA, one strand shown
ETV1, sequence (P50549 whole entry): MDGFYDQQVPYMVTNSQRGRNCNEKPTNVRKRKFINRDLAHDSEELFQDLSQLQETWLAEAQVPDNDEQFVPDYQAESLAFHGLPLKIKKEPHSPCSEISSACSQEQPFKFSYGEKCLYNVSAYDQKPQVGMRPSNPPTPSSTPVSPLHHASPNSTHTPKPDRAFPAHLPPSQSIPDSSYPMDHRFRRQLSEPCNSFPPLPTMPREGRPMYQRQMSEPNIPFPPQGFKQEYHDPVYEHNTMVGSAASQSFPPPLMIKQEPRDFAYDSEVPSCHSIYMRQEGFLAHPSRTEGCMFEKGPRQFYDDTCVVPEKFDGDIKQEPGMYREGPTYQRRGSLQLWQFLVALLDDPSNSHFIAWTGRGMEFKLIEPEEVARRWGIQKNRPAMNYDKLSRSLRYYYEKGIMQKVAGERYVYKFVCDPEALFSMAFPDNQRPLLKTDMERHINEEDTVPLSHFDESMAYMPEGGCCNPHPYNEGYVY
Outline: as §1

## AAAATC
FLI1
  binding signal: 1.16 fold enrichment (6-mer frequency, TF over GST control)
ELK1
  binding signal: 1.11 fold enrichment (6-mer frequency, TF over GST control)
GABPA
  binding signal: 1.22 fold enrichment (6-mer frequency, TF over GST control)
ERG
  binding signal: 1.18 fold enrichment (6-mer frequency, TF over GST control)
ELF1
  binding signal: 1.15 fold enrichment (6-mer frequency, TF over GST control)
EHF
  binding signal: 1.2 fold enrichment (6-mer frequency, TF over GST control)
SPI1
  binding signal: 1.14 fold enrichment (6-mer frequency, TF over GST control)
SPIB
  binding signal: 1.17 fold enrichment (6-mer frequency, TF over GST control)
ELK3
  binding signal: 1.1 fold enrichment (6-mer frequency, TF over GST control)
FEV
  binding signal: 1.19 fold enrichment (6-mer frequency, TF over GST control)
ETV5
  binding signal: 1.19 fold enrichment (6-mer frequency, TF over GST control)
HSF1
  binding signal: 1.51 fold enrichment (6-mer frequency, TF over GST control)
SPIC
  binding signal: 1.07 fold enrichment (6-mer frequency, TF over GST control)
ELF4
  binding signal: 1.23 fold enrichment (6-mer frequency, TF over GST control)
ELK4
  binding signal: 1.05 fold enrichment (6-mer frequency, TF over GST control)
ETV2
  binding signal: 1.28 fold enrichment (6-mer frequency, TF over GST control)
ELF3
  binding signal: 1.11 fold enrichment (6-mer frequency, TF over GST control)
CRX
  binding signal: 1.62 fold enrichment (6-mer frequency, TF over GST control)
ETV1
  binding signal: 1.12 fold enrichment (6-mer frequency, TF over GST control)
